Records with an inconclusive call do not appear. Where a call stands in place of a potency, no number is given. Activity calls are given as the source filed them. Calls follow the shape of the dose curve; as a rule, active = well fitted cell-killing curve with a large enough effect; inconclusive = small, poorly fitted or top-dose-only effect, or effect the other way; inactive = flat fitted curve, though single readings scatter.

The nature of the assay: Compound cytotoxicity measured by an ATP content assay as a counter-screen for lead compounds in human astrocytes. Particulars: human astrocytes viability, ATP luminescence; series mostly up to 46.1 µM. Put shortly: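 Human astrocytes seeded 16–20 h beforehand at 37 C, 5% CO2, then exposed to compounds for set times (e.g. 6, 24 or 72 h). ATP content reagent added 1:1, 10 min room temperature; luminescence converted to percent inhibition of viability.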
(In general: The purpose of a counterscreen is to sort out artefacts and off-target activity.)
In the case of `CC1=C(CO)C(=O)O[C@@H]([C@@H](C)[C@H]2CC[C@H]3[C@@H]4C[C@H]5O[C@]56[C@@H](O)C=CC(=O)[C@]6(C)[C@@H]4CC[C@]23C)C1`, the Potency entry was “inactive”.
To `Cc1nc(N)sc1-c1ccnc(Nc2ccc(N3CCOCC3)cc2)n1` belongs “inactive”; to `CCCCC1C(=O)N(c2ccccc2)N(c2ccc(O)cc2)C1=O` (stereo not drawn), “inactive”; to `O=C(O)c1cc([N+](=O)[O-])ccc1NCCCc1ccccc1`, “inactive”.
Consider `[O-][n+]1ccccc1SSc1cccc[n+]1[O-]`, for which the Potency is 0.112 µM (active).
As for `Oc1ccc(/C=C/c2cc(O)cc(O)c2)cc1`, the figure is 10.9 µM (active).
To `CC(=O)Oc1cccc2c1C(=O)c1c(OC(C)=O)cc(C(=O)O)cc1C2=O` belongs “inactive”; to `CN1CC(=O)N2C(Cc3c([nH]c4ccccc34)[C@H]2c2ccc3c(c2)OCO3)C1=O` (stereo partly drawn), “inactive”; to `O=C1NC(=O)C(=Cc2ccc(-c3ccc(F)cc3)o2)S1`, “inactive”.
To `CC(C(=O)O)c1ccc(C(=O)c2ccccc2)s1` (stereo not drawn) belongs “inactive”.
Regarding `O=C(Nc1ccc([N+](=O)[O-])cc1Cl)c1cc(Cl)ccc1O`, the Potency is 1.09 µM (active).
As for `CCCC(=O)OC[C@@H](OC(=O)CCC)[C@@H](OC(=O)CCC)[C@H](Cn1c2nc(=O)[nH]c(=O)c-2nc2cc(C)c(C)cc21)OC(=O)CCC`, the entry is “inactive”; as for `O=C(CS)Nc1ccccc1`, “inactive”; as for `NC(N)=NN=C(/C=C/c1ccc([N+](=O)[O-])o1)/C=C/c1ccc([N+](=O)[O-])o1`, 3.46 µM (active).
As to `Cc1cc(O)c2ccccc2c1O`, the Potency is 8.69 µM (active).
As for `Cc1ccc(C(=O)c2ccc(CC(=O)O)n2C)cc1`, the entry is “inactive”.
Turning to `O=C(Nc1ncc([N+](=O)[O-])s1)c1cccs1`, the Potency entry is “inactive”.
To `COc1cc(NC(C)CCCN)c2ncccc2c1` (stereo not drawn) belongs “inactive”.

The record behind these values is PubChem BioAssay AID1224861 (National Center for Advancing Translational Sciences (NCATS), 2016).
